This is a sample that favours compounds with a hit; in the whole collection about 1.9% have one here.
bovine MsrA act: activators of bovine methionine sulfoxide reductase A | hit rate 0.3% among 360,000 | activation, % at 10.6 µM | purified bovine MsrA, absorbance read-out; in the data active = activation above about 7.5%;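 note: 0% = vehicle and 100% = reference activator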
HTR5A inv ag: HTR5A inverse agonism, opioid heterodimer counter-screen; inhibition, % at 9.3 µM; P47898; HTR5A cell line, luminescence; hit rate 0.083% among 340,000; in the data active = inhibition mostly above about 23%, no sharp cut-off; inactive = mostly below about 18%;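 note: 0% = cells with DMSO and 100% = no-cell wells with DMSO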
MsrA inh: inhibitors of bovine MsrA | purified bovine MsrA, absorbance read-out | inhibition, % at 15.5 µM | hit rate 0.75% among 360,000 | AID 651718;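 note: 0% = vehicle wells with enzyme and 100% = reference inhibitor wells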
MOR-DOR ag: agonists of human mu-delta opioid receptor heterodimerization; cells, OPRM1-OPRD1 heterodimerization, luminescence; P35372+P41143; activation, % at 9.3 µM; hit rate 0.3% among 340,000; in the data active = activation above about 18%;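 note: 0% = vehicle-treated cells and 100% = reference agonist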
Target sequence (P35372 whole entry, looked up): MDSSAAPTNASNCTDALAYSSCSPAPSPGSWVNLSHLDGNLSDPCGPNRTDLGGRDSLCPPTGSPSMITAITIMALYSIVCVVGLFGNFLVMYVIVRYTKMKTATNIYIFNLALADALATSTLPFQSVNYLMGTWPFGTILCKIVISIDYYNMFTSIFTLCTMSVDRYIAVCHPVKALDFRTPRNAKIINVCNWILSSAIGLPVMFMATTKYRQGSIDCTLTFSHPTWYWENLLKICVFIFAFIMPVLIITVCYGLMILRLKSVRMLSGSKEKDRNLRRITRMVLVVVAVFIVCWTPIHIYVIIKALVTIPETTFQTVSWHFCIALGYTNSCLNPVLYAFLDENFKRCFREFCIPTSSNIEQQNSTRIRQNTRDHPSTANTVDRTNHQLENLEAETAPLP
Target sequence (P41143 whole entry, looked up): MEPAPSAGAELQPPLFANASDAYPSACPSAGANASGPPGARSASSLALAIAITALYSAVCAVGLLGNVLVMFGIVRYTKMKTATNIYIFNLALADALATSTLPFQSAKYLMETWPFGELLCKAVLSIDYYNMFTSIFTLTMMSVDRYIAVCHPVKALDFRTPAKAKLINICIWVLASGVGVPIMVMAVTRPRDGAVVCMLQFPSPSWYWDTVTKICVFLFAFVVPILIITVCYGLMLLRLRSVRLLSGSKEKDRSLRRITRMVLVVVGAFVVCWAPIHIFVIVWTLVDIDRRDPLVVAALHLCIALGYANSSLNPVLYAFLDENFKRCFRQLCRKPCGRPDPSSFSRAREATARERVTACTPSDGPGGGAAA
HTR5A ag: counter-screen for OPRM1-OPRD1 agonists: human HTR5A agonism; P47898; HTR5A agonist assay, luminescence, cell-based; activation, % at 9.3 µM; hit rate 0.61% among 340,000; in the data active = activation mostly above about 9.5%, no sharp cut-off; inactive = mostly below about 7.6%;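 note: 0% = cells with vehicle only and 100% = reference agonist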
OPRM1-OPRD1 inv: inverse agonists of human mu-delta opioid receptor heterodimerization | P35372+P41143 | cell-based MOR-DOR heterodimer luminescence, inverse agonism | inhibition, % at 9.3 µM | hit rate 0.21% among 340,000 | AID 504357; in the data active = inhibition above about 22%, passing the limit was not always enough;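 note: 0% = cells with DMSO and 100% = wells without cells with DMSO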
MsrA inh confirm: confirmation of bovine MsrA inhibitors; AID 651822; purified bovine MsrA, absorbance read-out; shares compounds with MsrA inh; inhibition, % at 15.5 µM; hit rate 41% among 2,300;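 note: coupled to thioredoxin reductase with NADPH and selenocystamine and DMSO as substrate; 0% = vehicle only and 100% = full effect of reference inhibitor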
Starred values were filed as active, the others as inactive; nt = no result given. Cut-off read from the data, not from the text of the source, unless noted: active = inhibition above about 4.5%; inactive = the rest.

SMILES | bovine MsrA act | HTR5A inv ag | MsrA inh | MOR-DOR ag | HTR5A ag | OPRM1-OPRD1 inv | MsrA inh confirm
O=C1CC(c2ccco2)Sc2ccccc2N1 (stereo not given) | -1 | 4 | -1 | -2 | -1 | 8 | nt
Cc1c(C#N)c(N=CN(C)C)c(C(=O)c2ccc(Br)cc2)n1-c1ccccc1 | 1 | 12 | 2 | -2 | 4 | 12 | nt
CCc1nnc(NC(=O)c2ccncc2)s1 | -2 | -10 | 5.6* | -1 | 2 | 5 | 0
CCOC(=O)N1CCN(c2cc3[nH]c(=S)[nH]c3cc2F)CC1 | 1 | 8 | -1 | 1 | -1 | -3 | nt
O=C(N/N=C/c1ccc[nH]1)c1ccc2c(c1)OCO2 | -3 | 9 | 5.1* | 0 | -3 | 0 | 4
COCCNC(=S)N(C)[C@H]1C[C@H]2c3[nH]c4ccccc4c3CCN2C(=O)[C@H]1[C@H](C)O | nt | nt | 1 | nt | nt | nt | nt
COc1ccc(/C=N/NC(=O)c2[nH]c3ccc(C)cc3c2-c2ccccc2)c(C(=O)O)c1OC | -5 | 11 | 6.2* | -3 | -3 | 15 | 4
CCN(Cc1ccccc1)c1ccc(/C=N/NS(=O)(=O)c2cccc([N+](=O)[O-])c2)cc1 | -9 | -13 | 4 | 4 | 7 | -24 | nt
CCn1c2ccccc2c2cc(NC(C)=O)ccc21 | -5 | -2 | 0 | 0 | 1 | 1 | nt
Cc1nn(-c2ccccc2)c(N2CCCC2)c1/C=N/NC(=O)c1cc(-c2cccnc2)nc2ccccc12 | -11 | -11 | 4.7* | 3 | 4 | -17 | 1
Nc1ccccc1C(=O)N=Nc1[nH]c(N)c2ccccc12 | -5 | 14 | 5.4* | -4 | -1 | 19 | 4
COc1ccc2nc(NC(=O)c3ccco3)sc2c1 | -2 | 5 | 4.7* | 0 | -2 | 0 | 3
O=C1CCCc2nc(N3CCCCC3)sc21 | -3 | -2 | 5.8* | -2 | -1 | 8 | 5.2*
O=C(Nc1cccc(C(=O)O)c1)/C(=C\c1ccc2c(c1)OCO2)NC(=O)c1ccccc1Cl | -3 | -6 | 5.5* | -3 | 0 | 17 | 3
Cc1ccsc1/C=N\NC(=O)c1ccc2c(c1)OCO2 | 0 | 16 | 5.1* | -1 | -1 | 6 | 5.5*
COc1ccc(/C=C(/NC(=O)c2ccccc2)c2nc3ccccc3[nH]2)cc1OC | -7 | 9 | 6.5* | -2 | 1 | 13 | 4
COC(=O)c1ccc(S(=O)(=O)N2CCCN(Cc3cccc(Br)c3F)CC2)n1C | -1 | -5 | 15* | 0 | -2 | 0 | 11*
O=C(O)COc1ccccc1/C=N/NC(=O)/C(=C\c1ccc2c(c1)OCO2)NC(=O)c1ccccc1 | -6 | 0 | 5.5* | -4 | 3 | 19 | 4
COc1ccc(/C=C/c2cc(-c3ccc(C)cc3)o[n+]2C)cc1 | -6 | -3 | 5.0* | 2 | 1 | -9 | 4
COc1ccc(S(=O)(=O)Nc2cc(Sc3ncn[nH]3)c(O)c3ccccc23)cc1 | nt | nt | 64* | nt | nt | nt | 0
CN(Cc1ccc(Cl)c(Cl)c1)C(c1cc2ccccc2o1)c1nnnn1C(C)(C)C (stereo not given) | -2 | nt | 0 | nt | nt | nt | nt
Cc1ccc(S(=O)(=O)N(CC(=O)NCCSc2ccccn2)c2ccc(C)c(C)c2)cc1 | 3 | -2 | 0 | 2 | 1 | -8 | nt
O=C(CN1CCN(S(=O)(=O)c2ccc(Cl)cc2)CC1)NC1CCCC1 | -10 | 0 | -1 | -1 | 0 | 3 | nt
CCN(CC)c1ccc(C=Nc2ccc(C#N)cc2)c(O)c1 | -14 | -6 | 7.6* | -1 | 1 | 2 | 5.6*
COc1cc(/C=N/Nc2cc(C)nc(NS(=O)(=O)c3ccc(C)cc3)n2)ccc1O | -8 | 15 | 5.5* | 0 | -6 | 2 | 5.7*
SMILES | bovine MsrA act | HTR5A inv ag | MsrA inh | MOR-DOR ag | HTR5A ag | OPRM1-OPRD1 inv | MsrA inh confirm
COC(=O)C1=C(C)N(C)C(=NCC2CC2)NC1c1cccc(Cl)c1 (stereo not given) | nt | nt | 1 | nt | nt | nt | nt
CCn1c(C)nc2cc(C(=O)N/N=C/c3ccccc3)ccc21 | -4 | -4 | 1 | -2 | 1 | 10 | nt
CCS(=O)(=O)N1CCN(c2ccc([N+](=O)[O-])c(NCc3cccnc3)c2)CC1 | -14 | 1 | 5.4* | 1 | 5 | -4 | 2
CC(C)C[C@@H](CN1CCC[C@@H]1CN1C(=O)C(=O)NC[C@@H]1Cc1ccccc1)N1C[C@H](Cc2ccccc2)N(CC2CCCCC2)C(=O)C1=O | -2 | nt | 3 | nt | nt | nt | nt
Cc1ccc(C2(c3noc(CN4CCC(C(=O)N5CCOCC5)CC4)n3)CCCC2)cc1 | -1 | -11 | 4.7* | -1 | 5 | 4 | 0
O=C(NC(=S)Nc1ccccc1Cl)C1CC1 | -6 | 5 | 7.0* | -4 | -2 | 22 | 4
COc1ccc(/C=C(\NC(=O)c2ccccc2)C(=O)N/N=C/c2ccncc2)cc1 | -5 | -22 | 5.0* | -1 | 8 | 7 | 6.0*
COc1ccc(CNS(=O)(=O)c2ccccc2Br)c(OC)c1 | nt | nt | 0 | nt | nt | nt | nt
Cc1ccc(OCc2nc3ccccc3n2C(C)C(=O)Nc2c(C)cccc2C)cc1 (stereo not given) | nt | nt | 0 | nt | nt | nt | nt
O=C1OCCC1Sc1nnc(-c2ccccc2Cl)n1Cc1ccccc1 (stereo not given) | 2 | -20 | 0 | 2 | 7 | -10 | nt
CCS(=O)(=O)c1nn2c(N)c(/C=C3/C=CC(=O)C(OC)=C3)c(=O)nc2s1 | -1 | 19 | 4.7* | -2 | 4 | 10 | 3
COc1cc(OC)c(/C=N/NC(N)=S)cc1Br | -3 | 0 | 5.3* | -2 | 1 | 8 | 4
Cc1cc(OCC(=O)N2CCc3ccccc3C2)c2c(-c3ccccc3)cc(=O)oc2c1 | -3 | -23 | 15* | -2 | 3 | 13 | 14*
Cc1c(NC(=O)CN2CCN(c3ccccc3)CC2)c(=O)n(-c2ccccc2)n1C | -1 | 13 | -1 | -1 | -5 | 7 | nt
CC(=O)C1=C(C)N(Cc2ccc(F)cc2)C(=S)NC1c1cccc(Cl)c1 (stereo not given) | nt | nt | 0 | nt | nt | nt | nt
O=c1[nH]nc(-c2ccc(F)cc2)cc1-c1ccccc1 | -2 | -2 | 0 | 2 | 1 | -9 | nt
CCCCCCCCN1C(=O)[C@H](CC(=O)NCc2cccc(C(F)(F)F)c2)C[C@@]2(C(=O)OC)CC(C)(C)CC=C12 | nt | nt | 0 | nt | nt | nt | nt
Cc1ccc2nc(-c3ccc(SCC(=O)O)nc3)[nH]c2c1 | -13 | -1 | 8.9* | 0 | -1 | 2 | 4.7*
CC1(C)CC(=O)C=C(C2CC2)C1=O | nt | nt | 0 | nt | nt | nt | nt
CC(Nc1cc(N2CCN(S(C)(=O)=O)CC2)ccc1[N+](=O)[O-])c1ccccc1 (stereo not given) | -3 | -1 | 24* | -1 | 3 | 8 | 20*
O=c1[nH]c(-[n+]2ccc3ccccc3c2)c(/C=N/N=C(\[O-])c2ccccc2)s1 | -3 | 4 | 3 | -2 | -1 | 10 | nt
Cc1ccccc1N(CC(=O)NCCSc1ccccn1)S(=O)(=O)c1ccccc1 | -2 | -5 | -1 | -4 | 2 | 18 | nt
Cc1cc(-c2nc3ncccc3o2)ccc1N | -5 | -4 | 6.5* | -1 | 1 | 5 | 6.6*
O=c1cccc(-c2ccc3ccccc3c2)o1 | nt | nt | 5.0* | nt | nt | nt | 3
